Source: PubChem BioAssay (several laboratories)
Hits are enriched below; roughly 27% of the tested compounds scored in any of these assays.
CYP2C9 inhib – human CYP2C9 inhibition | P11712 | CYP2C9 Supersomes, luciferin-H conversion, luminescence | inhibition, % at 5 µM | 96,000 tested, 20% active;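 active means blocking of liver enzyme CYP2C9 beyond about 50% at 5 µM, limit read from the data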
Target sequence (P11712 whole entry, looked up): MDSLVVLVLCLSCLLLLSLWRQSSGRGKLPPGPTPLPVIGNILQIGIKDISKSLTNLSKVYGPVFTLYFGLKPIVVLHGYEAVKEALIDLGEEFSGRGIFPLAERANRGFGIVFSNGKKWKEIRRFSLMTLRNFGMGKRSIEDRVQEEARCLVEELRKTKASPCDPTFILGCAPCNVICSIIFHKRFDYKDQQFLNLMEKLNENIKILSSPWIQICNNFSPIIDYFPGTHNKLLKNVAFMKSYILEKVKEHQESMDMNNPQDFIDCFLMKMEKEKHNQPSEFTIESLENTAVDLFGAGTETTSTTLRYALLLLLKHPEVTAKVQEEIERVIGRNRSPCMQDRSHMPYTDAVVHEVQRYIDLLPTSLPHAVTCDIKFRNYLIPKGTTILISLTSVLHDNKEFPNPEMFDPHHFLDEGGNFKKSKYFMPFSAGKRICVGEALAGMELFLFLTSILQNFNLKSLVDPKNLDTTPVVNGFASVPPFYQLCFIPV
CYP2C9 act – CYP2C9 (human) activation. P11712. 96,000 tested, 1.4% active. recombinant CYP2C9, luciferin-H conversion, luminescence; hits give high values; factor 1 = untreated enzyme, 0 = blocked. activation factor at 5 µM. AID 1024;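 active means activation factor of 2 or more for CYP2C9 at a 5 µM dose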;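 further: 0 = sulfaphenazole-blocked wells and 1 = vehicle-only wells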
CYP2C19 inh – blocks human cytochrome P450 2C19. 96,000 tested, 21% active. AID 778. inhibition, % at 5 µM. CYP2C19 Supersomes, luciferin-H EGE luminescence, 30 min;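 active means CYP2C19 inhibition above a set limit at 5 µM in the primary screen, cut at about 50% in these data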;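 further: plate controls were negative control wells for no effect and 2.5 mM tranylcypromine positive control for full effect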
EphB4 antag – blocks human EphB4 binding to ephrin-B2; EphB4 LBD / TNYL-RAW-Alexa532 peptide, fluorescence polarization; inhibition, % at 7 µM; 97,000 tested, 0.15% active;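 active means inhibition above the screen-wide mean inhibition plus 3 SD, cut at about 15% in these data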;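 further: 0% = DMSO wells and 100% = excess unlabeled TNYL-RAW peptide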
CYP2C19 activ – cytochrome P450 2C19 (human) activation. AID 1025. activation factor at 5 µM. 96,000 tested, under 10 active. recombinant CYP2C19, luciferin-H EGE luminescence; hits give high values; 0 = fully inhibited enzyme, 1 = untreated enzyme. P33261;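 active means activation factor of at least 2 at 5 µM in the primary screen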;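 further: 0 = wells with 2.5 mM tranylcypromine and 1 = vehicle-only wells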
An asterisk follows results filed as active; x = no result given.

SMILES	CYP2C9 inhib	CYP2C9 act	CYP2C19 inh	EphB4 antag	CYP2C19 activ
NC(=O)CSc1nc2scc(-c3ccco3)c2c(=O)n1-c1ccccc1	38	0.6	14	-3	0.9
O=C(c1ccc(F)cc1)N1C2CCC1CC(O)(c1ccc(F)cc1)C2 (configuration not stated)	-4	1	13	8	0.9
CCc1[nH]nc2c1C(Cc1ccccc1)C(C#N)=C(N)O2 (configuration not stated)	14	0.9	53*	-3	0.5
CN(c1ccccc1)S(=O)(=O)c1ccc(NC(=S)Nc2ccccc2)cc1	60*	0.4	17	4	0.8
CCOc1ccccc1C(=O)OCC(=O)Nc1ccc(N2CCCCC2)cc1	22	0.8	3	6	1
O=C(c1ccc([N+](=O)[O-])cc1)N(Cc1ccc(Br)cc1)N1C(=O)CCCC1=O	27	0.7	73*	6	0.3
Cc1csc(NC(=O)CSc2nnc(C)n2Cc2ccco2)n1	14	0.9	2	2	1
O=C(Cn1c(CO)nc2ccccc21)Nc1cc(C(F)(F)F)ccc1N1CCOCC1	53*	0.5	38	2	0.6
CCc1ccc(S(=O)(=O)NCCc2cn3ccsc3n2)s1	48	0.5	68*	-2	0.3
CCOC(=O)c1sc2nc(N3CCOCC3)c3c(c2c1N)CCCC3	9	0.9	2	1	1
CC1CCCC(NC(=O)CCCn2c(=O)[nH]c3cc(Cl)ccc3c2=O)C1C (configuration not stated)	44	0.6	20	5	0.8
Cc1ccc(-c2nnc3ccc(SCC(=O)Nc4cc(C)on4)nn23)cc1	50*	0.5	-7	2	1.1
COc1ccc(OC)c(N)c1	-8	1.1	2	3	1
CC(=O)c1c(C)n(C)c2ccc(OC(=O)c3ccco3)cc12	23	0.8	24	7	0.8
CCn1c2ccccc2c2nnc(SCC(=O)c3ccccc3)nc21	-4	1	36	5	0.6
O=C(O)c1cc(-c2ccc(Cl)cc2)n[nH]1	-9	1.1	-10	x	1.1
COc1cccc(C(=O)Oc2cc3c4c(c2)C(C)=CC(C)(C)N4C(=O)C3=O)c1	-27	1.3	-5	-4	1.1
CCCCn1c(SCc2nc3ccccc3s2)nc2cc(S(N)(=O)=O)ccc21	73*	0.3	17	2	0.8
CCC(C)(C)C1CCc2c(sc(NC(=O)c3ccoc3C)c2C(N)=O)C1 (configuration not stated)	-16	1.2	-4	-2	1
COc1ccc(OC)c2sc(NC(=O)C3CC3)nc12	57*	0.4	31	-7	0.7
CC1(C)CC(=O)C2=C(C1)N(c1ccc(F)cc1)C(=O)CC2c1ccccc1 (configuration not stated)	28	0.7	76*	1	0.2
CC1=CCC2C(=O)N(c3ccc(Br)cc3C)C(=O)C2C1 (configuration not stated)	60*	0.4	78*	0	0.2
O=S(=O)(c1cc(-c2nnc(-c3ccc(Br)cc3)o2)ccc1Br)N1CCCCCC1	x	x	x	7	x
CC(=O)c1ccc(C(C)(C)c2ccc(C(C)=O)s2)s1	50*	0.5	29	-4	0.7
C=CCOC(=O)N1CCN(c2cccc(C(F)(F)F)c2)CC1	80*	0.2	96*	7	0
SMILES	CYP2C9 inhib	CYP2C9 act	CYP2C19 inh	EphB4 antag	CYP2C19 activ
CCOC(=O)c1cccc(NC(=O)CCS(=O)(=O)c2cccs2)c1	89*	0.1	72*	x	0.3
NC(=O)C1CCN(c2ncnc3c2c(-c2ccccc2)cn3-c2ccccc2)CC1	10	0.9	8	-9	0.9
O=C(Nc1cccc(Cl)c1)N(CCN1CCOCC1)Cc1ccccc1F	92*	0.1	40	-7	0.6
CCCN(CCC)C(=O)CC(c1ccc(F)cc1)c1ccco1 (configuration not stated)	55*	0.4	51*	-6	0.5
N=c1sccn1CC(=O)NCCc1ccc(Cl)cc1	-11	1.1	6	-9	0.9
CCOC(=O)Cn1nc(C)n(-c2ccc(C)cc2)c1=O	-2	1	-7	1	1.1
CC(C)CCOCC(=O)Oc1ccccc1C(=O)O	14	0.9	-2	-2	1
COc1cc(/C=N/NC(N)=O)ccc1OC(=O)c1ccc(C)cc1	-4	1	-9	5	1.1
CC(C)CNC(=O)C(=O)NNC(=O)C1CCCCC1	-4	1	-2	-3	1
CC(=O)Nc1c2c(nn1-c1cccc(Cl)c1)CS(=O)C2 (configuration not stated)	-8	1.1	-4	-3	1
CCOCCCNC(=O)c1cn(C)c2ccc(S(=O)(=O)N(C)C3CCCCC3)cc2c1=O	23	0.8	3	10	1
C=CCn1c(COc2ccccc2)nnc1SCC(=O)Nc1ccc(S(N)(=O)=O)cc1	51*	0.5	38	-4	0.6
CC(=O)NCc1nc2ccccc2n1Cc1ccccc1F	6	0.9	8	-6	0.9
CCOC(=O)c1[nH]c(C)c(C(=O)Nc2ccc(C)c(Cl)c2)c1C	x	x	x	-1	x
COC(=O)C1(C(=O)OC)NOC2C(=O)N(c3ccc(Cl)cc3Cl)C(=O)C21 (configuration not stated)	-7	1.1	4	2	1
COc1ccc(CN2CCN(S(=O)(=O)c3ccc(F)cc3)CC2)cc1OC	-1	1	-1	2	1
Cc1ccc(OCCCC(=O)Nc2ccc(S(=O)(=O)Nc3cc(C)on3)cc2)cc1	48	0.5	7	x	0.9
CCCC1C(=O)N(c2ccccc2)C1c1ccccc1 (configuration not stated)	15	0.9	22	2	0.8
CSC1=N/C(=C\c2ccc(C)cc2)C(=O)S1	10	0.9	2	-4	1
Clc1ncc(CN2CCN(Cc3ccccc3)CC2)s1	8	0.9	74*	4	0.3
Cc1cc(-c2ccccc2)n2nc(C)c(C#N)c2n1	5	1	22	-3	0.8
CCCc1cc(C(=O)NNC(=S)NC(C)c2ccccc2)cs1 (configuration not stated)	44	0.6	81*	5	0.2
CCOC(=O)c1cnc(-n2nc(C)cc2C)nc1NCc1ccc2c(c1)OCO2	62*	0.4	33	6	0.7
O=C(Nc1c(F)cc(F)cc1Br)c1cc(-c2ccco2)on1	-97	2*	-16	-4	1.2
